Bioassay records: PubChem BioAssay, several laboratories
BoNT-A LC inh2 = BoNT/A light chain protease inhibitors, primary screen, biochemical, flow cytometry, MLPCN library; Botulinum neurotoxin type A light chain protease (Clostridium botulinum A str. ATCC 3502); multiplex microsphere protease substrate cleavage; inhibition, % at 10 µM; hit rate 0.17% among 360,000
Bead autofluor = flagged as autofluorescent in microsphere protease counterscreen. compound autofluorescence counterscreen, microsphere flow cytometry; active compounds read high. fluorescence intensity (concentration not given with the values). hit rate 3.1% among 360,000; in the data active means fluorescence intensity above about 16000; inconclusive means no clear call, values can overlap the other calls
Anthrax LF inh2 = Bacillus anthracis LF protease inhibitors, primary screen, biochemical, multiplex microsphere, MLPCN library | multiplex microsphere protease cleavage assay | inhibition, % at 10 µM | hit rate 0.12% among 360,000 | AID 588501, 2011
BoNT F protease = BoNT/F light chain protease inhibitors, primary screen, biochemical, flow cytometry, MLPCN library; Multiplex microsphere protease cleavage assay; inhibition, % at 10 µM; hit rate 0.22% among 360,000; AID 588497, 2011; in the data active means inhibition above about 35%, passing the limit was not always enough; inconclusive means no clear call, values can overlap the other calls
FBA Mtb inh = Mtb FBA enzyme inhibitors, primary screen, biochemical, fluorescence, strain H37Rv; purified M. tuberculosis FBA, fluorescence read-out; inhibition, % at 1 µM; hit rate 2.3% among 360,000; AID 588726, 2011; in the data active means inhibition above about 27%
Target sequence (P9WQA3 whole entry, looked up): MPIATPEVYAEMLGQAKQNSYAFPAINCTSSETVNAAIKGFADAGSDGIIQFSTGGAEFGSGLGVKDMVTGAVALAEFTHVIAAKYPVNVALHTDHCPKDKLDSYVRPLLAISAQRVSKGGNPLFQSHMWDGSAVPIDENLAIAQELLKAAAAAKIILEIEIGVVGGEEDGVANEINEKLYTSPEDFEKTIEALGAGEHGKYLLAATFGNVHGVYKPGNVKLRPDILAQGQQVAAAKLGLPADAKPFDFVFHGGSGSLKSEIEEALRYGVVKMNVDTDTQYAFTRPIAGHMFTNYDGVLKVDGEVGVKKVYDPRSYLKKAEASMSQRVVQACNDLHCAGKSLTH
GDH-TPI inh = GDH-TPI coupling enzyme inhibitors, primary screen, artefact control for M. tuberculosis FBA inhibitor project, biochemical, absorbance, full deck. hit rate 1.2% among 360,000. inhibition, % at 4.8 µM. GDH-TPI coupled enzyme counterscreen, NADH absorbance. AID 588335, 2011; in the data active means inhibition above about 30%
Large screens that a line does not name were inactive; ! = not confirmed by another sample. Shown are actives, neighbours in structure and some others; about 6.6% of the full set was active somewhere. Unless noted, no stated cut-off is given here; in the data, active means inhibition above about 30%; inconclusive means no clear call, values can overlap the other calls; inactive means below that.

CCc1cc(C(=O)N2CCN(S(=O)(=O)c3cc(C)ccc3C)CC2)sc1C	none
COc1cc(/C=N/n2nnnc2N)ccc1O	Bead autofluor 23466, GDH-TPI inh 44
CNC(=S)N1N=C(c2ccc(C)cc2)CC1c1ccc(Br)cc1 (stereo unspecified)	Bead autofluor 23443
O=C(COc1ccc(S(=O)(=O)NC2CCCCC2)cc1)N1CCN(c2cccc(Cl)c2)CC1	Bead autofluor 22384
O=C(c1cc(-c2ccncc2)nc2ccccc12)N1CCN(c2ccccn2)CC1	Bead autofluor 17502
Cc1nc(N2CCN(C(=O)c3ccc(Cl)cc3)CC2)c(C#N)c2c1COC(C)(C)C2	FBA Mtb inh 38
O=C1NC(=Nc2cccc(O)c2)S/C1=C\c1cccnc1	none
Cc1ccc2nc3c(c(N)c2c1)CCN3C	none
O=C(N/N=C/c1c(O)n(CCC2=CCCCC2)c(=S)[nH]c1=O)c1ccccc1	none
O=c1c2ccccc2[se]n1-c1ccccc1	BoNT-A LC inh2 81.1, BoNT F protease 38.3, GDH-TPI inh 84.5
CCn1c(COc2cccc(C)c2)nnc1SCC(=O)N1CCCC1	none
COc1ccc(NC(=O)CN2CCN(S(=O)(=O)c3ccc(Cl)cc3)CC2)cc1	Bead autofluor 22877
COc1ccc(-c2cc(C(=O)Oc3ccc([N+](=O)[O-])cc3)c3ccccc3n2)cc1	FBA Mtb inh active
COc1ccc(N2CCN(C(CNC(=O)C(C)C)c3ccc4c(c3)OCO4)CC2)cc1 (stereo unspecified)	none
Cc1cc2[nH]c(=O)c3ccccc3n2n1	none
Cc1ccc(S(=O)(=O)c2c(C)nn(-c3ccccc3)c2OC(=O)c2ccco2)cc1	none
CCn1cc(/C=C(\NC(=O)c2ccc(C)cc2)C(=O)NCCCN2CCOCC2)c2ccccc21	GDH-TPI inh 41
CCn1c(SCC(=O)NC2CCCC2)nnc1-c1cccnc1	none
C/C(=N\NC(=O)c1ccc(NS(=O)(=O)c2cccs2)cc1)c1ccc(O)cc1O	GDH-TPI inh 68
Cc1noc(/C=C/c2ccco2)c1S(=O)(=O)N1CCC(C(=O)NCc2ccco2)CC1	GDH-TPI inh 34
Cn1cc(C(=O)C(=O)N2CCN(c3ccccc3)CC2)c2ccccc21	none
COC(=O)c1ccc(S(=O)(=O)N2CCCCCC2)cc1	GDH-TPI inh 46.6
COc1cccc(OC)c1-c1nn2c(-c3ccco3)nnc2s1	Bead autofluor 20967
CCN(CC)c1cc(C)c2cc(NC(=O)c3ccccc3F)ccc2n1	none
CCN(CC(=O)Nc1ccc(NC(C)=O)cc1)C(=O)CSc1ncnc2sc(C)c(C)c12	Bead autofluor inconclusive
C=CCn1c(=O)c2ccccc2n2c(SC(C)C(N)=O)nnc12 (stereo unspecified)	none
O=S(=O)(Nc1ccccc1)c1cccc2nsnc12	BoNT F protease inconclusive
CNc1cncc(-c2ccc(S(C)(=O)=O)cc2)n1	FBA Mtb inh 171
CC(O)[C@@H](C(=O)N1CCNCC1)n1cc(CCCCN)nn1 (stereo partly specified)	none
COc1cc(C(O)P(=O)(OC2CCCCC2)c2ccc(N(C)C)cc2)cc(OC)c1OC (stereo unspecified)	Bead autofluor 16951
O=C(Nc1cc(C(F)(F)F)ccc1-n1cncn1)c1ccc(Br)cc1	Bead autofluor 24053
Cc1cc(C)cc(NC(=O)c2cccn2-c2ncc(C(F)(F)F)cc2Cl)c1	BoNT-A LC inh2 inconclusive, Bead autofluor 25062
O=C1c2cnc3nc(SCc4ccccc4)nn3c2CC2c3ccccc3CCN12 (stereo unspecified)	Bead autofluor 22144
O=C(NCc1nc2ccccc2[nH]1)C1=C[C@H](c2coc3ccccc3c2=O)C[C@H](OCc2ccc(CO)cc2)O1	none
CC(Sc1nc(-c2ccccc2)c(-c2ccccc2)[nH]1)C(=O)NCC1CCCO1 (stereo unspecified)	none
CCC(/C=C1\Sc2ccc(OC)cc2N1CCO)=C\c1sc2ccc(OC)cc2[n+]1CCO	BoNT-A LC inh2 40
